The panel holds about 83,000 compounds, 20% with a hit somewhere; the sample as a whole holds those more often.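 Growth was measured after 48 h exposure to one concentration of compound in 96-well plates. Values under 10 count as active.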 Activity calls are given as the source filed them.

For the assay, the system named is NCI/ADR-RES ovarian. The experiment in a line: NCI-60 one-dose screen, 48 h (100 = growth as untreated, 0 = no growth, -100 = all killed). The conditions noted are these: 10 µM unless noted. How it is done: Growth inhibition of the NCI/ADR-RES human […] tumor cell line is measured as a screen for anti-cancer activity. Cells are grown in 96 well plates and exposed to the test compound for 48 hours. Compounds are tested at a single concentration, which is 10^-5 M for most compounds. The reported endpoint is percent growth (GI% or GIPRCNT), where numbers from 0 - 100% represent growth inhibition, and numbers from -100% - 0 represent cell death. For example, a value of 40 represents 60% growth inhibition. A value of 0 means no net growth occurred over the course of the experiment. A value of -40 indicates 40% of cells at the beginning of the experiment died by the end of the experiment. A value of -100 means all cells are dead at the end of the experiment.
NCI-60 Human Tumor Cell Lines Screen was performed using the standard one-dose NCI protocol, which is described in more detail at https://dtp.cancer.gov/discovery_development/nci-60/default.htm.
Compounds with GIPRCNT values below 10 were considered active. Activity score was based on GIPRCNT using the following formula: […]
Score is 0 for GIPRCNT values of 100 or above, 50 for GIPRCNT values of 0, and 100 for GIPRCNT values of -100.
Turning to `CN(C)CCCNc1nn2c(=O)c3ccccc3nc2c2ccccc12`, the growth was 72.7% (inactive).
As for `Cc1ccc(S(=O)(=O)NCCN2c3nc4ccccc4cc3Sc3cc4ccccc4nc32)cc1`, the figure is 63.1% (inactive).
Next, `COc1ccc(-c2cc(-c3nnc(SCC(=O)Nc4ccc(C(C)=O)cc4)n3-c3ccccc3)c3ccccc3n2)cc1OC`: 104% (inactive); `Fc1ccccc1C1c2ccccc2-c2nccn21` (stereo not given): 93.5% (inactive); `O=C1/C(=C/c2ccccc2O)C(=S)SN1Cc1ccco1`: 110% (inactive).
In the case of `O=C(O)CCC(=O)OC[C@@H](NC(=O)C(Cl)Cl)[C@H](O)c1ccc([N+](=O)[O-])cc1`, the growth was 101% (inactive).
In the case of `COc1ccc2c(c1)sc1nc(-c3ccc(N(C)C)cc3)cn12`, the growth is 76.8% (inactive).
Next, `COc1ccc(OC)c2c1CCC1(C2)NC(=O)NC1=O` (stereo not given): 102% (inactive).
For the compound `CC(=O)Nc1cc2c3c(cccc3c1)-c1ccccc1-2`, the growth was 84.5% (inactive).
As for `CC[C@@H](C)/C=C(C)/C=C/C(=O)c1c(O)c(-c2ccc(O)cc2)cn(OC2CC(=O)CCC(C)OC(=O)CC2O)c1=O` (stereo not given in full), the growth was 5.21% (active).
`Cn1c(N2N=C(c3ccc(Cl)cc3)CC2c2ccccc2)nc(-c2ccccc2)c(C#N)c1=O` (stereo not given): the growth is 82.9% (inactive).
Take `Cc1ccc2c(c1)C(=O)/C(=C\Nc1ccc(C(N)=O)cc1)C(O)O2` (stereo not given): the growth is 110% (inactive).
As for `OCCCc1n(Cc2ccc3ccccc3c2)c2ccccc2[n+]1Cc1ccc2ccccc2c1`, the figure is 90.5% (inactive); as for `N/C(=N\C(N)=N\c1nc2ccccc2s1)c1ccnc(Cl)c1`, 18.3% (inactive); as for `C=C1CC[C@@H]2[C@](C)(COC(C)=O)[C@H](OC(C)=O)CC[C@@]2(C)[C@@H]1CC(NCc1ccccc1)C1=CCOC1=O` (stereo not given in full), 23.5% (inactive).
For `COc1ccc(CCN2C(=O)CCC3=C2CCCC3=O)cc1OC`, the growth was 98.2% (inactive).
Regarding `O=C1N=C(N2CCOCC2)S/C1=C\c1cn(-c2ccccc2)nc1-c1ccccc1`, the growth was 60.2% (inactive).
As for `COc1ccc(-c2c3c(N)nc(-c4ccncc4)nc3nc3c2c(C)nn3-c2ccccc2)cc1`, the figure is 74.5% (inactive); as for `COc1cc(Cl)cc(-c2nn(-c3cccc(NC(=O)c4cc(C(F)(F)F)cc(C(F)(F)F)c4)c3)cc2-c2ccncc2)c1`, 67.8% (inactive).
On to `O=C1CNc2cc(Cl)ccc2N1`, for which the growth was 108% (inactive).
Next, `CC(=O)c1nn(-c2ccccc2)c(=Nc2ccccc2)cc1C`: 100% (inactive); `CC(C)C[C@H](NC(=O)/C=C/Cn1ccc2ccccc2c1=O)B(O)O`: 106% (inactive); `O=C(Nc1ccccc1)c1cc(-n2cnc([N+](=O)[O-])c2)cc(-n2cnc([N+](=O)[O-])c2)n1`: 111% (inactive).
As for `Oc1c(Cl)cc(Oc2cc(Cl)c(O)c(CN3CCOCC3)c2)cc1CN1CCOCC1`, the figure is 84.8% (inactive); as for `CCCCCCCCCCCCC1CCCC(C)C1` (stereo not given), 95.3% (inactive); as for `COc1cc(C(=O)/C=C/c2cccc(Nc3ccnc4cc(Cl)ccc34)c2)cc(OC)c1OC`, 12.2% (inactive).
Next, `CN1CCN(CCCOc2ccc3ncnc(Nc4ccc(OCc5cccc(F)c5)c(Cl)c4)c3c2)CC1`: 18.3% (inactive); `Cc1nn(-c2ccccc2)cc1/C=C1\SC(N2CCCCC2)=NC1=O`: 89.7% (inactive).
`COc1cc(/C=C/C(=O)CC(=O)/C=C/c2ccc(OC(=O)CCNC34CC5CC(CC(C5)C3)C4)c(OC)c2)ccc1OC(=O)CCNC12CC3CC(CC(C3)C1)C2`: the growth is 78.4% (inactive).
As for `COc1ccc(-c2cnc(SCC(=O)Nc3ccc(-c4nc5ccccc5s4)cc3)n2-c2ccc(OC)cc2)cc1`, the figure is 107% (inactive); as for `N#CC1c2ccccc2C=CN1C(=O)N(c1ccccc1)c1ccccc1` (stereo not given), 96.2% (inactive); as for `O=C1C2C(C(=O)N1CC[Se][Se]CCN1C(=O)C3C(C1=O)[C@H]1C=C[C@@H]3C1)[C@H]1C=C[C@@H]2C1` (stereo not given in full), -10.9% (active).
Next, `C[C@@H]1[C@H]2[C@H](C=C3[C@@H]4CC[C@H]5Cc6nc7c(nc6C[C@]5(C)[C@H]4C[C@@H](O)[C@@]32C)C[C@@H]2CC[C@H]3C4=C[C@@H]5O[C@@]6(CC[C@](C)(CO)O6)[C@@H](C)[C@@]5(O)[C@@]4(C)[C@H](O)C[C@@H]3[C@@]2(C)C7)O[C@]12CCC(C)(C)O2`: 54% (inactive); `CC(=O)N1N=C(c2ccc(C(F)(F)F)cc2)CC1c1ccc2c(c1)OCO2` (stereo not given): 95.8% (inactive); `c1ccc(-c2oc(-c3ccccc3)c3ccccc23)cc1`: 96.5% (inactive).
Next, `O=C1Nc2ccc(C(=O)O)c(O)c2C1=O`: 106% (inactive); `O=C(COc1ccc(/C=C2\Oc3ccc4ccccc4c3C2=O)cc1)c1ccc([N+](=O)[O-])cc1`: 101% (inactive); `COc1ccc2c(c1)CC/C(=C\c1ccc(OCC(=O)Nc3nc4ccccc4s3)cc1)C2=O`: 102% (inactive).
In the case of `O=C1c2cc3c(cc2-c2c1c1ccc(Cl)cc1c(=O)n2CCCNCCO)OCO3`, the growth was -51.1% (active).
As for `N#Cc1ccc(-c2csc(Nc3ccc4nc5n(c(=O)c4c3)CCC5)n2)cc1`, the figure is 105% (inactive).
